Drawing on PubChem BioAssay AID463254 (National Center for Advancing Translational Sciences (NCATS), 2010), this text covers Potency for 5 compounds.

Out of some 330,000 compounds screened, about 40 (0.01%) were called active. Entries that show only a call come without a potency. The call rests on the fitted dose curve; in most records, active means well fitted inhibition curve with a large enough effect; inconclusive means small, poorly fitted or top-dose-only effect, or effect the other way; inactive means flat fitted curve, though single readings scatter. The sample as a whole holds a higher share of actives than the screen did.
Potency means the concentration at half of the fitted maximal effect.

The target in the assay is Ubiquitin carboxyl-terminal hydrolase 2 (Homo sapiens) (UniProt O75604). Put plainly: qHTS Assay for Inhibitors of Ubiquitin-specific Protease USP2a Using CHOP2 as the Reporter. As to conditions: USP2 core, Ub-CHOP2 coupled fluorogenic reporter, 485/531; series mostly up to 38.3 µM. The text has this: NIH Molecular Libraries Screening Centers Network [MLSCN] NIH Chemical Genomics Center [NCGC] MLSCN Grant: XO1-MH079852-01 PI Name: Nicholson, Ben. Progenra Inc, Malvern, PA NCGC Assay Overview: Homeostasis of cellular proteins is maintained through a combination of synthesis and degradation. The pathway that accounts for the majority of protein degradation is the ubiquitin-proteasomal pathway. Ubiquitin (Ub) is highly conserved in all cells and the generation of a multi-Ub chain typically targets proteins for degradation by the proteasome. However, ubiquitination is highly reversible and dynamic. Deubiquitination, the reverse process, is catalyzed through the action of enzymes referred to as isopeptidases or deubiquitinating enzymes (DUBs). This group of enzymes is collectively responsible for maintaining adequate pools of free ubiquitin and regulating the ubiquitination status of cellular proteins. The class of DUBs referred to as the ubiquitin-specific proteases (USP) family functions endoproteolytically to cleave Ub chains from a wide range of protein substrates. USP2a deubiquitinates fatty acid synthase (FASN) which has recently been identified as an emerging oncology target. To identify inhibitors of USP2a a cell-free assay was employed. […] The reporter enzyme chosen is an enterokinase called CHOP2, which is activated when the Ub is cleaved by USP2. The free and now activated reporter can subsequently act on its reporter substrate. Thus, this coupled assay gives a fluorescent read-out at excitation/emission wavelengths of 485/531. The assay was developed by Progenra, Inc. and has been licensed for sale by LifeSensors, Inc. as Ub-CHOP2-Reporter-Kit (#PR1101).
Ubiquitin carboxyl-terminal hydrolase 2 (Homo sapiens), sequence (O75604 whole entry, looked up): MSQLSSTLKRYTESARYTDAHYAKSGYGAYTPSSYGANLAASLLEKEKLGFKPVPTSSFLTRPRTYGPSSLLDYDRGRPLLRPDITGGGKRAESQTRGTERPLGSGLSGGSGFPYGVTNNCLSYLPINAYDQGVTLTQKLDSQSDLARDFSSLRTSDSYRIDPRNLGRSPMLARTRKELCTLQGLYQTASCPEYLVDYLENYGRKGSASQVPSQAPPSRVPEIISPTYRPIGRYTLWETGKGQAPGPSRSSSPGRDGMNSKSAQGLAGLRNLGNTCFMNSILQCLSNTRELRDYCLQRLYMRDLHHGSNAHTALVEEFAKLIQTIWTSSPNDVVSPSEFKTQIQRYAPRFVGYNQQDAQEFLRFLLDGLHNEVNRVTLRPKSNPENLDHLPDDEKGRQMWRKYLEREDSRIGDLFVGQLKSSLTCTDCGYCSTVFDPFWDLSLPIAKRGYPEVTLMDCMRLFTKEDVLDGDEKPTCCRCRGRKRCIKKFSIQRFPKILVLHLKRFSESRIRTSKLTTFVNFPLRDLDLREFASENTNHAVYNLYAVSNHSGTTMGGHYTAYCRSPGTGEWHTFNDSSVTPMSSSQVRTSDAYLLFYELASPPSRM
NCGC Assay Protocol Summary: The assay buffer, prepared fresh at the day of the assay, contains 20mM Tris-HCl pH 8.0, 2mM CaCl2, 2mM beta-Mercaptoethanol, 0.05% CHAPS. 3ul of 20nM (10nM final) USP2 core, which is stored on ice, is dispensed into a medium-binding black solid Kalypsys 1,536 well plate using the Kalypsys dispenser. The assay plate is then pinned with 23nL compound with the Kalypsys pintool in columns 5-48. The controls are pinned as follows: column 1 two-fold dilutions of 2M NEM in duplicate; column 2 2M NEM (final concentration 38.2mM); column 3&4 DMSO. The assay plate is incubated at RT for 30min. Subsequently, 1.5uL of 100nM (25nM final) Ub-CHOP2 and 1.5uL of 100nM (25nM final) Reporter Substrate (both stored on ice and protected from light) were dispensed into the plate using the Kalypsys dispenser. Plates were read after 60min RT incubation on a ViewLux (Perkin Elmer) plate reader using the following wavelengths Ex 485nm /Em 531nm. Data were normalized to the to AC100 inhibition (NEM). Concentration-response curves were fitted to the normalized data and the concentration-response curves were then classified based on curve quality (r2), response magnitude and degree of measured activity. The time zero reading was used to flag fluorescence artifacts. Keywords: ubiquitination, deubiquitination, proteases, profluorescent, MLSMR, MLPCN, NIH Roadmap, qHTS, NCGC
On the technique in general: qHTS replaces the single test concentration by a dilution series.
As for `O=C(OCC1O[C@@H](OC(=O)c2cc(O)c(O)c(O)c2)[C@@H](OC(=O)c2cc(O)c(O)c(O)c2)[C@@H](OC(=O)c2cc(O)c(O)c(O)c2)[C@@H]1OC(=O)c1cc(O)c(O)c(O)c1)c1cc(O)c(O)c(O)c1` (stereo not given in full), the Potency was 6.31 µM (active). Take `CC(C)(C)[C@]1(O)C[C@@H]2OC(=O)C[C@@]23C(=O)O[C@@H]2OC(=O)[C@H](O)[C@]213`: the Potency result is “inactive”. With `Cc1ccnc(-n2c(C)cc(/C=C3\C(=O)NC(=S)N(C)C3=O)c2C)c1`, the Potency result was “inactive”. With `CC12CN3CC(C)(CN(C1)C3c1cccs1)C2` (stereo not given) the entry was “inactive”; with `NC(=O)Cn1cc(C(=O)c2ccccc2F)c2ccccc21`, “inactive”.
